Measured values as given in PubChem BioAssay (Tox21).
Results filed as inconclusive are left out. The source made the active and inactive calls. Unless noted, calls come from the whole dose curve; as a rule, active = well fitted curve in the direction sought with a large enough effect in the repeat runs; inconclusive = weak or mixed curves; inactive = no such curve, though single readings can be large; an effect the other way counts as inactive or inconclusive.

Columns and labels:
[1] = qHTS assay to identify small molecule antagonists of the sonic hedgehog signaling (Shh) pathway (AID 1259369; calls by dose curve; note: nearly all actives have a fitted effect of over 45% in size)
How it was run: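 Antagonist mode: compound added to 3T3 Gli1-Luc cells followed by conditioned-medium stimulation, 24 h at 37 C, 5% CO2. Inhibition taken as loss of Gli1-driven luciferase luminescence.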

[2] = qHTS assay to identify small molecule agonists of the androgen receptor (AR) signaling pathway in the presence of an antagonist - cell viability counter screen (AID 1259379);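 note: MDA-kb2 human breast cancer cells carrying an MMTV luciferase reporter; series mostly up to about 92 µM; nearly all actives have a fitted effect of over 25% in size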
How it was run: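 Cytotoxicity counter-screen run in the same wells as the nilutamide-challenged (3.0 µM final) AR agonist assay in MDA-kb2 cells. Compounds tested at 15 concentrations for 16 h, 37 °C without CO2; CellTiter-Fluor fluorescence read.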

[3] = qHTS assay to identify small molecule agonists of the estrogen receptor beta (ER-beta) signaling pathway - cell viability counter screen (AID 1259380); note: nearly all actives have a fitted effect of over 30% in size
How it was run: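 Cell viability counter screen: CellTiter-Glo luminescence (30 min, room temperature) measured in the same wells as the beta-lactamase readout, after 16 hr compound exposure at 37C of ER-beta-bla HEK293T cells in 2% charcoal-stripped FBS medium.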

[4] = qHTS assay to identify small molecule antagonists of the estrogen receptor beta (ER-beta) signaling pathway - cell viability counter screen (AID 1259382);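 note: HEK293T cells carrying ER-beta-UAS-bla reporter stimulated with estradiol; series mostly up to about 92 µM; nearly all actives have a fitted effect of over 55% in size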
How it was run: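 Cytotoxicity was measured in the same wells by CellTiter-Glo luminescence after 30 min at room temperature. Cells were ER-beta-bla HEK293T in charcoal-stripped serum, given compound together with 1 nM E2 and incubated 16 h at 37C.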

[5] = qHTS assay to identify small molecule agonists or antagonists of the thyroid stimulating hormone receptor (TSHR) signaling pathway - wild type cell line counter screen (AID 1259384; calls by dose curve)
How it was run: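 Wild-type HEK293 cells were plated 18 h at 37 C/5% CO2, pin-dosed with compound plus Ro20-1724 medium, held 30 min at room temperature, then given cAMP-d2 and anti-cAMP-cryptate; fluorescence was read after 1 h. Fifteen concentrations, triplicate.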

[6] = target: Thyrotropin receptor (Homo sapiens) (UniProt P16473); test: qHTS assay to identify small molecule antagonists of the thyroid stimulating hormone receptor (TSHR) signaling pathway (AID 1259385; calls by dose curve; note: nearly all actives have a fitted effect of over 20% in size)
Chain of Thyrotropin receptor (Homo sapiens) (P16473 whole entry, looked up): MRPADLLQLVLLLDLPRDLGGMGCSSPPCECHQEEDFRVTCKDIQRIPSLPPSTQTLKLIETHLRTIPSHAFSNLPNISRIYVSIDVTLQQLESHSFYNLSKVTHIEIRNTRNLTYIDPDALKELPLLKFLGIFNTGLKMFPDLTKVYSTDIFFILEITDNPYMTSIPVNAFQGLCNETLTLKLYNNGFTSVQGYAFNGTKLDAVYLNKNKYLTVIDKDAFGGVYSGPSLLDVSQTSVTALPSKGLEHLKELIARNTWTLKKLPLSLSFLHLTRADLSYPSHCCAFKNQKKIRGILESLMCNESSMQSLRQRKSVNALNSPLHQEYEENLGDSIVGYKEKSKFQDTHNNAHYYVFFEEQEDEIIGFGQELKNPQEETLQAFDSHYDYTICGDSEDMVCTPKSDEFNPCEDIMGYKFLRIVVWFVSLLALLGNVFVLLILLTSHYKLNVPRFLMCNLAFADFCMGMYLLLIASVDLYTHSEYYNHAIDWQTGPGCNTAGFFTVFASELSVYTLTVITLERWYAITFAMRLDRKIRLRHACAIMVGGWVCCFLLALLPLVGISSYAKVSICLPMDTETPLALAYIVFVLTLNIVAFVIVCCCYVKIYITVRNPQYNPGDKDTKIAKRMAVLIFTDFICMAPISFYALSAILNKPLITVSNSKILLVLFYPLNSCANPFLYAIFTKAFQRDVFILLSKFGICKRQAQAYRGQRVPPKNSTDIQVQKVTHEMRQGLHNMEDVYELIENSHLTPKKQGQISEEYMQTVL
How it was run: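 TSHR-HEK293 cells were plated and held 18 h at 37C/5% CO2, then given compound plus Ro20-1724 and stimulated with TSH at 1.5 ng/mL final. After 30 min at room temperature, cAMP was detected with cAMP-d2/anti-cAMP-cryptate (1 h) by fluorescence.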

[7] = qHTS assay to identify small molecule agonists of the estrogen receptor alpha (ER-alpha) signaling pathway in the presence of an antagonist - cell viability counter screen (AID 1259386); note: series mostly up to about 92 µM; nearly all actives have a fitted effect of over 30% in size
How it was run: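 Compounds tested at 15 concentrations for 22 h at 37C alongside 10.0nM (final) ICI-182,780 antagonist, in VM7Luc4E2 cells grown in phenol red-free, charcoal-stripped medium. Viability read by CellTiter-Fluor fluorescence after 1 h reagent incubation.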

[8] = target: Progesterone receptor (Homo sapiens) (UniProt P06401); test: qHTS assay to identify small molecule agonists of the progesterone receptor (PR) signaling pathway (AID 1346784; calls by dose curve; note: nearly all actives have a fitted effect of over 30% in size)
Chain of Progesterone receptor (Homo sapiens) (P06401 whole entry, looked up): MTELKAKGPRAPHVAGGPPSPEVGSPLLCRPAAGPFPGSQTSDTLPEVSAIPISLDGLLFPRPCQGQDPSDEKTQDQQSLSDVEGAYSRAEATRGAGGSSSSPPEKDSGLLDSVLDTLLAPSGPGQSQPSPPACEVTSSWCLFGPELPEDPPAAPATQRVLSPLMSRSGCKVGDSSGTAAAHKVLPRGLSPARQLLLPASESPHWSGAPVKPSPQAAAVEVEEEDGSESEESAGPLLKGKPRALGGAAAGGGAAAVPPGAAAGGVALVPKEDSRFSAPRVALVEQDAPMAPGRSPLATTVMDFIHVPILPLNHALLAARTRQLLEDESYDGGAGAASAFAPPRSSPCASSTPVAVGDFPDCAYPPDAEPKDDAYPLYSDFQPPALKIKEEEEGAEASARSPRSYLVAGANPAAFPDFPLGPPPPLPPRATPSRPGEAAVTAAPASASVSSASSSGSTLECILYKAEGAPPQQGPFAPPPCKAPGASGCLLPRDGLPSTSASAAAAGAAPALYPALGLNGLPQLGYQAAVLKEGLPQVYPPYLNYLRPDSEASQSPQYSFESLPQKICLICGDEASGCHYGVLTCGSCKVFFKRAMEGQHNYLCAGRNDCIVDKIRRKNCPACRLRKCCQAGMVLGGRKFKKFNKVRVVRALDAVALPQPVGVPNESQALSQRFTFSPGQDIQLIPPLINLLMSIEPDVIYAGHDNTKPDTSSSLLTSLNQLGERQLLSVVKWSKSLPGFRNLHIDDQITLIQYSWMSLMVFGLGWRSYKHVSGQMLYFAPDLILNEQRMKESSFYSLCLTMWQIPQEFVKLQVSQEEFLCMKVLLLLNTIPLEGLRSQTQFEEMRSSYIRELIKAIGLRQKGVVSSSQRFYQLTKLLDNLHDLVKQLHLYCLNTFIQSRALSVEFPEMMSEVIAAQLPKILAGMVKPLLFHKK
How it was run: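 Agonist mode, quantitative HTS format in a HEK 293T line expressing a UAS-controlled beta-lactamase reporter; 16 hr compound exposure at 37C in 2% charcoal-stripped FBS, then LiveBLAzer B/G FRET fluorescence.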

[9] = target: Progesterone receptor (Homo sapiens) (UniProt P06401); test: qHTS assay to identify small molecule antagonists of the progesterone receptor (PR) signaling pathway (AID 1346795; active = well fitted inhibition curve with a large enough effect in the signal ratio in the repeat runs, not every such curve was filed as active; the % refers to the signal ratio)
How it was run: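 HEK293T PR-UAS-bla reporter cells in charcoal-stripped serum (2%) received compound after a 6 hr settling period, followed by R5020 agonist at 1 nM final; 16 hr incubation preceded the FRET substrate step and fluorescence measurement.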

[10] = qHTS assay to identify small molecule antagonists of the progesterone receptor (PR) signaling pathway - cell viability counter screen (AID 1346798); note: series mostly up to about 92 µM; nearly all actives have a fitted effect of over 50% in size
How it was run: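 Same-well multiplex: after 16 hr at 37C with compound and R5020 stimulation, HEK293T cells carrying a UAS-bla reporter received LiveBLAzer substrate (2 hr RT), then CellTiter-Glo (30 min RT) for luminescent viability.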

[11] = qHTS assay to identify small molecule agonists of the progesterone receptor (PR) signaling pathway - cell viability counter screen (AID 1346799; calls by dose curve; note: nearly all actives have a fitted effect of over 45% in size)
How it was run: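 Counter screen for cytotoxicity: compound-treated PR-UAS-bla HEK293T cells (16 hr, 37C, 5% CO2) were assayed with CellTiter-Glo, luminescence measured after 30 min at room temperature.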

[12] = qHTS assay to identify small molecule antagonists of the TGF-beta/Smad signaling pathway - cell viability counter screen (AID 1346824); note: nearly all actives have a fitted effect of over 50% in size
How it was run: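 SBE-bla HEK 293T cells were plated overnight at 37 C, then given compounds in DMSO plus TGF-beta1 (added as 0.25 ng/mL solution) for 5 hr. After the bla read, CellTiter-Glo was added to the same wells and luminescence read after 30 min at room temperature.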

[13] = qHTS assay to identify small molecule agonists of the TGF-beta/Smad signaling pathway - cell viability counter screen (AID 1346829); note: top concentration of the series differs between compounds; nearly all actives have a fitted effect of over 45% in size
How it was run: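 After overnight seating at 37 C and 5% CO2, reporter cells got compounds for 5 hr and FRET substrate for 2 hr; cell viability then came from CellTiter-Glo luminescence.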

[14] = qHTS assay to identify small molecule agonists of the TGF-beta/Smad signaling pathway (AID 1346859; active = well fitted activation curve with a large enough effect in the signal ratio in the repeat runs, not every such curve was filed as active; the % refers to the signal ratio; note: series mostly up to about 77 µM)
How it was run: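 Smad-responsive beta-lactamase reporter cells (HEK 293T) received compounds from DMSO stocks after overnight attachment, were incubated 5 hr, then treated 2 hr with FRET substrate before dual-emission fluorescence measurement (405 nm excitation).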

[15] = target: Thyrotropin-releasing hormone receptor (Homo sapiens) (UniProt P34981); test: qHTS assay to identify small molecule antagonists of the thyrotropin-releasing hormone receptor (TRHR) signaling pathway (AID 1346877; active = well fitted inhibition curve with a large enough effect in the repeat runs, not every such curve was filed as active; note: series mostly up to about 51 µM)
Chain of Thyrotropin-releasing hormone receptor (Homo sapiens) (P34981 whole entry, looked up): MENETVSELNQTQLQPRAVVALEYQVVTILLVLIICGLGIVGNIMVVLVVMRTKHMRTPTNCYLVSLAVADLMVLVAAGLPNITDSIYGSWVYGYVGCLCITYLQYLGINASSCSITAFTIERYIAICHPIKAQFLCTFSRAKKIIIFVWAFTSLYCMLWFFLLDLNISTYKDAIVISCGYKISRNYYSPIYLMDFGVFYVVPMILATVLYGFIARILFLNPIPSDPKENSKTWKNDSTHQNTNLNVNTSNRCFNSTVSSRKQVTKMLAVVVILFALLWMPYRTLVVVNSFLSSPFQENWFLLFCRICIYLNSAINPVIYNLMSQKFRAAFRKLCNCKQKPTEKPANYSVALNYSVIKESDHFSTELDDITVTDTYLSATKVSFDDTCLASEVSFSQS
How it was run: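 Antagonist mode: after a 5 min room-temperature compound exposure, cells were stimulated with 1 nM (final) TRH. Dye-loaded TRHR-HEK293 cells were used, and calcium-dependent fluorescence was followed for 3 min, with 15-point titrations run in triplicate.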

[16] = target: Thyrotropin-releasing hormone receptor (Homo sapiens) (UniProt P34981); test: qHTS assay to identify small molecule agonists of the thyrotropin-releasing hormone receptor (TRHR) signaling pathway (AID 1346891; calls by dose curve;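 note: HEK293 cells expressing TRHR with calcium dye readout; series mostly up to about 58 µM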)
How it was run: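 Agonist-mode calcium mobilisation screen: TRHR-transfected HEK293 cells cultured overnight (18 h), dye-loaded for 2 h at 37 °C, exposed to compounds, and monitored by fluorescence for 3 min.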

[17] = target: Estrogen receptor (Homo sapiens) (UniProt P03372); test: qHTS assay to identify small molecule agonists of the estrogen receptor alpha (ER-alpha) signaling pathway in the presence of an antagonist (AID 1259383; calls by dose curve; note: top concentration of the series differs between compounds; nearly all actives have a fitted effect of over 15% in size)
Chain of Estrogen receptor (Homo sapiens) (P03372 whole entry, looked up): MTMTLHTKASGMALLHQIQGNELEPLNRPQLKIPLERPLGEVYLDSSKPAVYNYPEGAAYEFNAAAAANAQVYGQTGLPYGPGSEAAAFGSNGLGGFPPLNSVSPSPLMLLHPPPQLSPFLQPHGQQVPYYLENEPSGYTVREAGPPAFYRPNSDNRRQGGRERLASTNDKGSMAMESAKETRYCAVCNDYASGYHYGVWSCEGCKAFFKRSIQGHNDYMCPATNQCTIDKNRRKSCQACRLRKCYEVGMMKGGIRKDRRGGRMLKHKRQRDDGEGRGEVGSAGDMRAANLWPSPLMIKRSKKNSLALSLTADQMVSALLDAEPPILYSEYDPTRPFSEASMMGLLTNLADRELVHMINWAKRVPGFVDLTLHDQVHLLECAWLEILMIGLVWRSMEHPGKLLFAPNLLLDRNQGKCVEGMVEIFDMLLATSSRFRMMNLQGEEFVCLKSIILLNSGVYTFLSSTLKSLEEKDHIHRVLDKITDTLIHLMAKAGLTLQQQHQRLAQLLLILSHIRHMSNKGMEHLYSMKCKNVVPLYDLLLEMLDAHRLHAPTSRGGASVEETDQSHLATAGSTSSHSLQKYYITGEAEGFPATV
How it was run: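 Agonist-mode confirmation run in the presence of 10.0nM (final) ICI-182,780 antagonist. The reporter was ERE-driven luciferase in VM7Luc4E2 cells, grown in charcoal-stripped serum. Cells were exposed to 15-concentration compound series for 22hr, then ONE-Glo luminescence was read.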

Measured: Potency

N#CC(Br)(Br)C(N)=O
not listed: [17]
inactive: all other assays above

CCOC(=O)COc1ccc(Cl)cc1Cl
not listed: [10] | [14] | [17]
inactive: all other assays above

CCN[C@H](C)Cc1cccc(C(F)(F)F)c1
not listed: [7] | [10] | [11]
inactive: all other assays above

O=c1[nH]c2ccccc2o1
not listed: [7] | [10] | [11] | [12] | [17]
inactive: all other assays above

ClCC1CO1 (centres undefined)
not listed: [8] | [9]
inactive: all other assays above

COC(=O)[C@@H](N)CCCN/C(N)=N/[N+](=O)[O-]
not listed: [10] | [17]
inactive: all other assays above

O=[N+]([O-])c1cccc(CCl)c1
not listed: [17]
inactive: all other assays above

N#CN=C1SCCN1Cc1ccc(Cl)nc1
not listed: [10] | [11]
inactive: all other assays above

CCN1CCCC1CNC(=O)C(O)(c1ccccc1)c1ccccc1 (centres undefined)
not listed: [7] | [15] | [16] | [17]
inactive: all other assays above

CCOP(=O)(CN(CCO)CCO)OCC
not listed: [6] | [7] | [15] | [16]
inactive: all other assays above

C=CCN1CC[C@]23CCCC[C@H]2[C@H]1Cc1ccc(O)cc13
not listed: [7] | [10] | [17]
inactive: all other assays above

O=C(CCl)NCO
not listed: [11]
inactive: all other assays above

CCN(CC)CCOC(=O)C(O)(c1ccccc1)c1ccccc1
not listed: [10]
inactive: all other assays above
